Ba CapD inh: inhibitors of Bacillus anthracis CapD enzyme; purified CapD enzyme, fluorescence intensity read-out; active compounds read low; z-score (no concentration beside the values); actives 0.23% (n = 140,000); AID 492967; in the data active = z-score mostly below about -2.9, no sharp cut-off; inactive = mostly above about -1.9
Of the large screens only hits and unclear results are named; the others gave an inactive call; ! = not confirmed by another sample. Only a selection was taken, and hits are over-represented in it overall.

COc1ccc(-c2[nH]ncc2CN2CCC(O)(c3ccc(Cl)cc3)CC2)cc1	none
COc1nc(-c2ccccc2Cl)c2cc(Br)ccc2n1	none
COC(=O)c1ccc(CNC(=O)COc2ccc(Cl)cc2Cl)cc1	none
Cc1ccc(C(=O)N(C)c2ccccc2)cc1Cl	none
O=C(O)Cn1c(O)c(C=Nc2ccccc2)sc1=S	Ba CapD inh -7.41
CC(C)(C)C1(C)OC(=O)C(=Cc2ccc(Br)o2)C(=O)O1 (centres undefined)	Ba CapD inh -5.07
COc1ccccc1C(=O)OC1CCN(C)CC1	none
O=C(O)c1c[nH]c2ccc(S(=O)(=O)N3CCOCC3)cc2c1=O	none
C/C(=N/O)C1CCCCCCCCCCC1	none
O=C(O)C1C2CCC(C2)C1C(=O)NCc1ccc2c(c1)OCO2 (centres undefined)	none
N#C/C(=C\Nc1ccc(Br)cc1)c1nc(-c2ccccc2)cs1	none
O/N=C/c1c[nH]c2ccccc12	none
CCn1cc(/C=C(/C#N)c2ccccc2Cl)c2ccccc21	none
CC(C)(C)C(=O)CSc1ncnc2nc[nH]c12	none
CN(C)c1nc2nonc2nc1Nc1ccc(F)cc1	Ba CapD inh -5.2
O=C(c1ccc(F)cc1)C1CCN(C(=O)c2cc(=O)n(-c3ccccc3)[nH]2)CC1	none
Cc1noc(/C=C/N(C)C)c1S(=O)(=O)N(C)c1ccc(C(C)C)cc1	none
O=C(CC(c1ccccc1)(c1ccccc1)c1ccccc1)NNC(=O)c1ccc(CSc2ccc(C(F)(F)F)cn2)o1	none
C=CC[C@H]1CC(C)=C[C@H](CC=C)N1C(C)=O	none
C=CCn1c(O)c(C=Nc2ccccc2)sc1=S	none
COc1ccc(C(=O)ON2C(=O)CCC2=O)cc1	none
CC(=O)Oc1cncc(C(=O)O)c1	none
Cn1cncc1S(=O)(=O)/C(C#N)=N/Nc1ccc(OC(F)(F)F)cc1	none
Cc1ccc(OC(=O)OCSc2nn[nH]n2)cc1	Ba CapD inh -7.11
Clc1ccc(CN2CCC(Cc3ccccc3)CC2)cn1	none
Cc1oc(-c2ccccc2)cc1C(=O)/C=C/N(C)C	none
O=C(O)CN1C(=O)/C(=C2\Sc3ccccc3N2CCCS(=O)(=O)O)SC1=S	none
CC(=O)Nc1ccc([N+](=O)[O-])cc1	none
CCN(CC)c1ccc(NC(=O)COc2ccc(C)cc2C)c(C)c1	none
OC(c1ccccc1)C(O)(c1ccccc1)c1ccccc1 (centres undefined)	none
N#CC(C#N)=C(N)/C(C#N)=C/c1c[nH]c2ccccc12	Ba CapD inh -3
Fc1cccc(Cl)c1CSCc1c(F)cccc1Cl	none
Cc1cccc(CCNC(=O)Nc2cn(C)c(=O)c3ccccc23)c1	none
CCN(CC)c1c(CN2CCCC2)c(=O)oc2ccccc12	none
O=C(CSc1nccc(-c2cccs2)n1)c1cc2ccccc2o1	none
O=C(c1ccc(Cl)cc1)N1CCCc2ccccc21	none
Cn1c(=NC(=O)CSCC(=O)N2CCCc3ccccc32)sc2ccccc21	none
O=C(O)CC(C(=O)O)N1C(=O)/C(=C/c2ccc(-c3ccc(Br)cc3)o2)SC1=S (centres undefined)	Ba CapD inh -4.5
CCOC(=O)C1=C(N)n2c(s/c(=C/c3ccccc3)c2=O)=C(C(=O)OCC)C1c1ccccc1 (centres undefined)	none
CN(Cc1ccccc1)C(=O)COc1ccc(Br)cc1	none
COc1ccccc1NC(=O)COc1ccc(Oc2ccccc2)cc1	none
CN(C)c1ccc(/C=C2/SC(=S)N(CCCCC(C(=O)O)N3C(=O)/C(=C\c4ccc(N(C)C)cc4)SC3=S)C2=O)cc1 (centres undefined)	none
Cc1cc(C)c2c(=O)[nH]sc2n1	none
N#Cc1c(-c2ccccc2)[nH]c(=S)[nH]c1=O	Ba CapD inh -6.12
Cc1ccccc1NS(=O)(=O)c1ccc2c(c1)c(=O)n(C)c(=O)n2C	none
OC1(c2ccc(Cl)cc2)CCN(Cc2cn[nH]c2-c2ccccc2)CC1	Ba CapD inh -2.34
CC(C)NC(=O)C1CCC(=O)N1Cc1ccc(F)cc1 (centres undefined)	none
CN(C)/C=C/C(=O)c1ccc(S(=O)(=O)c2ccccc2)cc1	none
CC(C)(C)c1ccc(OCC(=O)NC(c2ccccc2)c2ccccc2)cc1	none
Cc1noc(/C=C/N(C)C)c1S(=O)(=O)NC1CCCCC1	Ba CapD inh -4.2
COc1ccc(/C=C2\SC(=S)N(C(CC(=O)O)C(=O)O)C2=O)cc1 (centres undefined)	none
N#CC1=C(N)SC(c2cccs2)C(C#N)=C1N (centres undefined)	Ba CapD inh -5.11
COc1cc(OC)nc(COc2ccc(C(=O)NC(C)c3ccccc3)cc2)n1 (centres undefined)	none
CCOC(=O)c1ccc(N2C(=N)S/C(=C\c3cnn(-c4ccccc4)c3)C2=O)cc1	none
O=C1CC(c2ccccc2)c2cc3c(cc2N1)OCCO3 (centres undefined)	none
CC(C)S(=O)(=O)C1=NSC2=NC(=O)/C(=C\c3ccco3)C(=N)N21	Ba CapD inh -3.8
COc1ccc2c(c1)C(C)CC(C)(C)N2C(=O)Nc1ccc(Cl)c(Cl)c1 (centres undefined)	none
CCOc1ccc(-n2c(=S)sc3c2nc(SCC(=O)Nc2cccc(OC)c2)n2c4ccccc4nc32)cc1	none
CN1CCN(c2cc(N(C)CCO)c([N+](=O)[O-])c3nonc23)CC1	Ba CapD inh -4.2
O=C(c1ccc2c(=O)n(CC3CCCO3)c(=S)[nH]c2c1)N1CCN(Cc2ccc3c(c2)OCO3)CC1 (centres undefined)	none
Nc1c(C(=O)Nc2ccc(S(N)(=O)=O)cc2)sc2nc(-c3ccccc3)cc(C(F)(F)F)c12	none
Cc1ccc(-c2nn[nH]n2)cc1	none
Nc1c(Cl)ncnc1NCCCn1ccnc1	none
CCOc1cc(C(F)(F)F)c(C(=O)N(C)Cc2c(OC)cccc2OC)cn1	none
O=C(O)CSc1sc(=S)sc1SCC(=O)O	Ba CapD inh -5
O=C1COc2ccccc2N1C(=O)c1ccc(Cl)cc1	Ba CapD inh -4.1
Cc1cc(NS(=O)(=O)c2ccc(N=Cc3ccccc3O)cc2)no1	none
COc1ccc(/C=C2/CC(C(C)(C)C)C/C(=C\c3ccc(OC)cc3OC)C2=O)c(OC)c1 (centres undefined)	none
CCC(C(=O)O)N1C(=O)/C(=C/c2ccccc2)SC1=S (centres undefined)	none
O=C(CN1CCN(c2ccccc2)CC1)Nc1nnc(C2CCCCC2)s1	none
O=C1CCCC2=C1C(c1ccco1)c1c([nH]n(-c3ccccc3)c1=O)N2 (centres undefined)	none
O/N=C(/C(=N/O)c1ccco1)c1ccco1	none
CCOC(=O)C1=C(N)n2c(s/c(=C\c3ccco3)c2=O)=C(C#N)C1c1ccco1 (centres undefined)	none
CN(C(=O)C1=CC(c2ccc(F)cc2)=NS(=O)(=O)N1C)C1CCCCC1	none
O=C(O)c1cc(C=Nc2ccc(S(=O)(=O)NC3NC=CS3)cc2)c2c(c1)COCO2 (centres undefined)	Ba CapD inh -5.2
NC(=O)CSc1sc(=S)sc1SCC(N)=O	none
Fc1ccc(-c2[nH]ncc2CN2CCN(Cc3ccccc3)CC2)cc1	none
O=C(O)c1ccc(Br)o1	none
CCCCn1c(O)c(C#N)c(C)c(N=Nc2ccc(OC)cc2)c1=O	none
Cc1nnc2sc3c(n2c1=O)C(=O)N(c1ccc(I)cc1)C3=O	none
CN(C(=O)COC(=O)c1ccc2ccccc2c1)c1ccccc1	none
